# Assays:
# Experiment in all cases: DAPPL (digital affinity profiling via proximity ligation, sequencing); 10 mM Tris-HCl pH 7.5, 50 mM NaCl, 1 mM DTT, 4% glycerol, room temperature, 30 min; GST-TFs on glutathione beads, 16-mer random dsDNA library, 0.1% formaldehyde crosslink after washing; high values mean tight binding
# FEV = target: T1, FEV (Homo sapiens, UniProt Q99581 1-238); conditions: protein: recombinant; tags: N-terminal GST; dsDNA, one strand shown
# T1 sequence: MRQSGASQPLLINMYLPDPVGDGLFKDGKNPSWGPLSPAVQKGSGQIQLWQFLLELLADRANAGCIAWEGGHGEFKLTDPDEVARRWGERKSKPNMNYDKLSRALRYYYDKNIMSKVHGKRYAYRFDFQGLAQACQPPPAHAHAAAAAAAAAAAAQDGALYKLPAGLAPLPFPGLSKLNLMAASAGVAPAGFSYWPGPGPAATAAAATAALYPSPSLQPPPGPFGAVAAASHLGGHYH
# Outline: (§1)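 Human transcription factors were made in yeast as GST fusions, captured on glutathione beads and barcoded with DNA. With a tag-only sample included, the pool was incubated with 200 nmole of a random double-stranded 16-mer DNA library in Tris/NaCl/DTT/glycerol buffer at room temperature for 30 min, then crosslinked with 0.1% formaldehyde after washing, ligated by proximity, amplified and sequenced. For binding signal, each hexamer's read frequency for a factor is divided by its frequency for the tag-only sample.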
# ETV5 = ETV5 (Homo sapiens, UniProt P41161 1-510); conditions: protein: recombinant; tags: N-terminal GST; dsDNA, one strand shown
# ETV5, sequence (P41161 whole entry): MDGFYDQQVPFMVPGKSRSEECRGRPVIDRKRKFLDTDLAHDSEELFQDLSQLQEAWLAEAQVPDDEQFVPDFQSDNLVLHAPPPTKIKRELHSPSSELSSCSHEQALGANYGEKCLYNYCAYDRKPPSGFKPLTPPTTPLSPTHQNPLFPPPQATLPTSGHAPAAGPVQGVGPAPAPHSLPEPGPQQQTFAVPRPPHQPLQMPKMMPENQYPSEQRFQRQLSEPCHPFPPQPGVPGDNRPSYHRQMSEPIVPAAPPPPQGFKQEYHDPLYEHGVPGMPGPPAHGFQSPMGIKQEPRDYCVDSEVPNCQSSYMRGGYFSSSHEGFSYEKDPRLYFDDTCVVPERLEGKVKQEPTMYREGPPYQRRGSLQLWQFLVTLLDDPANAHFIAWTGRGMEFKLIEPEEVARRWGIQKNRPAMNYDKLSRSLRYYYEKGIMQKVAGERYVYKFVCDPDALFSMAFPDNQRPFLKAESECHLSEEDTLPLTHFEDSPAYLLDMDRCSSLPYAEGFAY
# Outline: as §1
# HSF1 = HSF1 (Homo sapiens, UniProt Q00613 1-529); conditions: protein: recombinant; tags: N-terminal GST; chain copies: 3; dsDNA, one strand shown
# HSF1, sequence (Q00613 whole entry): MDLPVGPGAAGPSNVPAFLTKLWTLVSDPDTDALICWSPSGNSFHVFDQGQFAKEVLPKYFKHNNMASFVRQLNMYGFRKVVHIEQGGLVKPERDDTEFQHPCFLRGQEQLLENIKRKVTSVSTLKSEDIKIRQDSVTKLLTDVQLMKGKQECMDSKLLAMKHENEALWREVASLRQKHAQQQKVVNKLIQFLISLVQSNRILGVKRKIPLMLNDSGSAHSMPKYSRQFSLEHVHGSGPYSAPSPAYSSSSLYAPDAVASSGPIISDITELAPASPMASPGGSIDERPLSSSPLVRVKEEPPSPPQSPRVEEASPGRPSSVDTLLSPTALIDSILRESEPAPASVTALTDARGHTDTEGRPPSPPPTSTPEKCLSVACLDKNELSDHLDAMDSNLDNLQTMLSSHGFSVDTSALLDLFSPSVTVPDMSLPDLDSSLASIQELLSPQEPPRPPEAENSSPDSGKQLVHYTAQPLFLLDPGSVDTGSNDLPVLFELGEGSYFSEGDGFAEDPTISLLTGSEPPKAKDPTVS
# Outline: as §1
# SPIC = target: T2, SPIC (Homo sapiens, UniProt Q8N5J4 1-248); conditions: protein: recombinant; tags: N-terminal GST; dsDNA, one strand shown
# T2 sequence: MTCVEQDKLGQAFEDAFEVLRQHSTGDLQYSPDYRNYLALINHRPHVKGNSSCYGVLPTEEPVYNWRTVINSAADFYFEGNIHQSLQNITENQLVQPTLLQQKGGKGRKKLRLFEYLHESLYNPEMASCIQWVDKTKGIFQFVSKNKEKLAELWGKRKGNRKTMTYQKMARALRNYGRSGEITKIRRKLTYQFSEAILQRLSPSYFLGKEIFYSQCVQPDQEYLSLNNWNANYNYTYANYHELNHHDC
# Outline: as §1
# ELF4 = ELF4 (Homo sapiens, UniProt Q99607 1-663); conditions: protein: recombinant; tags: N-terminal GST; dsDNA, one strand shown
# ELF4, sequence (Q99607 whole entry): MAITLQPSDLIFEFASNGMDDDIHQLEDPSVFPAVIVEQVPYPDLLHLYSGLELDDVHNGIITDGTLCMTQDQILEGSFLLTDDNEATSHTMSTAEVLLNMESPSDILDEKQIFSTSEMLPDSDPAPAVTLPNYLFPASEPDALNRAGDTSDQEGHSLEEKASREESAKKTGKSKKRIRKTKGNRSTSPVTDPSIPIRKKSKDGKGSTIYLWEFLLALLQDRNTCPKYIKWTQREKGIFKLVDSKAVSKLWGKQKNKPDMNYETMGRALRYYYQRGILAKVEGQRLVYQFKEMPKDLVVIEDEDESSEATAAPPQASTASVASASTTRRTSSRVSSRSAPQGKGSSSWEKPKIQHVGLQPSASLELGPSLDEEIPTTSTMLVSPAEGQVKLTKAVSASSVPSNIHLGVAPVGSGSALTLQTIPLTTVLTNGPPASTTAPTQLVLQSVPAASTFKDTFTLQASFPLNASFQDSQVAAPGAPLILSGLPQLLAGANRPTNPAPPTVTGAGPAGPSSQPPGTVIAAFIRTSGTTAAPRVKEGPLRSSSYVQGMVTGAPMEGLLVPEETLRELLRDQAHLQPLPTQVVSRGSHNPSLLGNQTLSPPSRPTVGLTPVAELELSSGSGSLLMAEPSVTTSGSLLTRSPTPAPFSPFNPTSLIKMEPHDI
# Outline: as §1
# ELK4 = target: T3, ELK4 (Homo sapiens, UniProt P28324-2 1-405); conditions: protein: recombinant; tags: N-terminal GST; dsDNA, one strand shown
# T3 sequence: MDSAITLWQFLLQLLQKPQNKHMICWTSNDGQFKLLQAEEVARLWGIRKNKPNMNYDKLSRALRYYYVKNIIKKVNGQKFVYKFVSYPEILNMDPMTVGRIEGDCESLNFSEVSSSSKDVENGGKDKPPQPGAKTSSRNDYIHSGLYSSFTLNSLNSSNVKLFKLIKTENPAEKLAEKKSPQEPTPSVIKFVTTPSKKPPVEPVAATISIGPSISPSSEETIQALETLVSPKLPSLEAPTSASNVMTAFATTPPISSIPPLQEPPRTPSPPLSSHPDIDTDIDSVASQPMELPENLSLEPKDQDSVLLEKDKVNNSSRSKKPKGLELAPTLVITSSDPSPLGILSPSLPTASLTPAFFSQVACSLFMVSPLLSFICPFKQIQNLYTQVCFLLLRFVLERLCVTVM
# Outline: as §1
# ETV2 = target: T4, ETV2 (Homo sapiens, UniProt O00321 1-342); conditions: protein: recombinant; tags: N-terminal GST; dsDNA, one strand shown
# T4 sequence: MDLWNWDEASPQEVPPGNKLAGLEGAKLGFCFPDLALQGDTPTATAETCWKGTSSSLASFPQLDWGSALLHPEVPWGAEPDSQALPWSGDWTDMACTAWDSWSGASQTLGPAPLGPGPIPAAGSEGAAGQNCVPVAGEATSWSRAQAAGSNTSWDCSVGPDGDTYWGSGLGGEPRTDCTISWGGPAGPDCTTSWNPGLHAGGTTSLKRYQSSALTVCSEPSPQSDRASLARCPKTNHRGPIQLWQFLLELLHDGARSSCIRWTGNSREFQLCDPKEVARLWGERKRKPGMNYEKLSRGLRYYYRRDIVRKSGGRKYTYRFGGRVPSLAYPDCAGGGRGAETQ
# Outline: as §1
# ELF3 = target: T5, ELF3 (Homo sapiens, UniProt P78545 1-371); conditions: protein: recombinant; tags: N-terminal GST; dsDNA, one strand shown
# T5 sequence: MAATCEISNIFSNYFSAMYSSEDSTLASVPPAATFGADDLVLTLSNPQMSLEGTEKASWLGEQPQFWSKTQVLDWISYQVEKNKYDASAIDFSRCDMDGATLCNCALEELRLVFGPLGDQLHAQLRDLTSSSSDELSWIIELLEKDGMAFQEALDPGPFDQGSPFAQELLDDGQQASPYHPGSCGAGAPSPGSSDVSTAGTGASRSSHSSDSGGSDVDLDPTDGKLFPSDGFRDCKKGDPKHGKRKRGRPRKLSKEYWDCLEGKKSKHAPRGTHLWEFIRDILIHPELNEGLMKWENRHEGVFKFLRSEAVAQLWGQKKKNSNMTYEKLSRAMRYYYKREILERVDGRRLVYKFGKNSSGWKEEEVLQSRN
# Outline: as §1
# CRX = CRX (Homo sapiens, UniProt O43186 1-299); conditions: protein: recombinant; tags: N-terminal GST; dsDNA, one strand shown
# CRX, sequence (O43186 whole entry): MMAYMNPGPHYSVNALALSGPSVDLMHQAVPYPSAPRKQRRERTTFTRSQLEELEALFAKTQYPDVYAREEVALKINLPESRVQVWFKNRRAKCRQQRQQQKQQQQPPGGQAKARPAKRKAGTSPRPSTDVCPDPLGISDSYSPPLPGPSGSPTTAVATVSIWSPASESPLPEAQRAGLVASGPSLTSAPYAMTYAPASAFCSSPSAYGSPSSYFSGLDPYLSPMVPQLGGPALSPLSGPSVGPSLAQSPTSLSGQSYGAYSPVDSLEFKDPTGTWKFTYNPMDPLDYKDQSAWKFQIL
# Outline: as §1
# ETV1 = ETV1 (Homo sapiens, UniProt P50549 1-477); conditions: protein: recombinant; tags: N-terminal GST; dsDNA, one strand shown
# ETV1, sequence (P50549 whole entry): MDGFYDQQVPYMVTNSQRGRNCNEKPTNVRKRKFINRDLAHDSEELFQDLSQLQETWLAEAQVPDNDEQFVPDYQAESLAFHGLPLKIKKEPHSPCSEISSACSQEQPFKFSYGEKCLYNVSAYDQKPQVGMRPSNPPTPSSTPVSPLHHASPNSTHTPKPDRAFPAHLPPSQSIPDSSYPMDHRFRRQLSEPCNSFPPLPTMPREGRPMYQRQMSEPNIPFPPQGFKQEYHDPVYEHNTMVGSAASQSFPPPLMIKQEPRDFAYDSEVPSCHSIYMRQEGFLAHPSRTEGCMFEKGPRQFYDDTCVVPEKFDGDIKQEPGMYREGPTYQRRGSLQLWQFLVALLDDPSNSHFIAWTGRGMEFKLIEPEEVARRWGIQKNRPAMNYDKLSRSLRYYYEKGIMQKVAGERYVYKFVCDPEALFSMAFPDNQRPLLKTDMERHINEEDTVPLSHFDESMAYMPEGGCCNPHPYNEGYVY
# Outline: as §1
# ERF = target: T6, ERF (Homo sapiens, UniProt P50548 1-548); conditions: protein: recombinant; tags: N-terminal GST; dsDNA, one strand shown
# T6 sequence: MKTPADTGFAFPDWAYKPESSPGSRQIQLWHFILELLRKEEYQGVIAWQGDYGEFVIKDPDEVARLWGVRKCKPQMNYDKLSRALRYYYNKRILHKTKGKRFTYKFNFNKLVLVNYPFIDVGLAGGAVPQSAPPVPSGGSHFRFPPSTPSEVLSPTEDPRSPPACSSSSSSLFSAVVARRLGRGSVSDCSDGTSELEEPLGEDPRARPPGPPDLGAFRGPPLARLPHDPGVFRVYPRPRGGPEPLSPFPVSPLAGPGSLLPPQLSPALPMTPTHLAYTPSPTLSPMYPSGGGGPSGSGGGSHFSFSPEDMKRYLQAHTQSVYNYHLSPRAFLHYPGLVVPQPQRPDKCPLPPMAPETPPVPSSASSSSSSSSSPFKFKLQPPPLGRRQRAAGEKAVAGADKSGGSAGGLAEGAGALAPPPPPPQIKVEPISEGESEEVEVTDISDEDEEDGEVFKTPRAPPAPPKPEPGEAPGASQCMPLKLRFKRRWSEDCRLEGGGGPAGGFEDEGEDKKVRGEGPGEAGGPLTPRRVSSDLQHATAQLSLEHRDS
# Outline: as §1
# ETV3L = target: T7, ETV3L (Homo sapiens, UniProt Q6ZN32 1-361); conditions: protein: recombinant; tags: N-terminal GST; dsDNA, one strand shown
# T7 sequence: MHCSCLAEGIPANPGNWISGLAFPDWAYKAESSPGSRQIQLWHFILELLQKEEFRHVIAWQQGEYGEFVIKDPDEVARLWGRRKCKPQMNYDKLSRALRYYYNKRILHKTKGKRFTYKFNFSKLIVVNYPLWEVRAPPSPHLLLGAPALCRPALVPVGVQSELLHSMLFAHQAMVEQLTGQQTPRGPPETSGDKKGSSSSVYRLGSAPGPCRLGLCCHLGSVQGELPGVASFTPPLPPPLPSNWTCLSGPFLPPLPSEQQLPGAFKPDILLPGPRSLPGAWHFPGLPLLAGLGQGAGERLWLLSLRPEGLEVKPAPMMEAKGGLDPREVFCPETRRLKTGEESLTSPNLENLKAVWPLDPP
# Outline: as §1
# ETS2 = target: T8, ETS2 (Homo sapiens, UniProt P15036 1-469); conditions: protein: recombinant; tags: N-terminal GST; dsDNA, one strand shown
# T8 sequence: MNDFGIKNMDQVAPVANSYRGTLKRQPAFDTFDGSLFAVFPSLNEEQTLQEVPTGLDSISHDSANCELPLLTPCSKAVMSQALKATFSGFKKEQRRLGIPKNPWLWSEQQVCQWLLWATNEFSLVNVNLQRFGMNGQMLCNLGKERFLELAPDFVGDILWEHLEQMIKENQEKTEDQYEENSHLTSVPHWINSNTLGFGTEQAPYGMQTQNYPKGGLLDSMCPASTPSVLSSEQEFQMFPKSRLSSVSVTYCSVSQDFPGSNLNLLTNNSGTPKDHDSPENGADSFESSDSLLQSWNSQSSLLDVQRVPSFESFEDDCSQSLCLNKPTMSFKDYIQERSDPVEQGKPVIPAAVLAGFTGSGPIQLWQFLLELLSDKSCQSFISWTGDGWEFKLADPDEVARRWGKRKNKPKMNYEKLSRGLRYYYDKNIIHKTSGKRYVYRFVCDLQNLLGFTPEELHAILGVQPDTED
# Outline: as §1
# SPDEF = target: T9, SPDEF (Homo sapiens, UniProt O95238 1-335); conditions: protein: recombinant; tags: N-terminal GST; dsDNA, one strand shown
# T9 sequence: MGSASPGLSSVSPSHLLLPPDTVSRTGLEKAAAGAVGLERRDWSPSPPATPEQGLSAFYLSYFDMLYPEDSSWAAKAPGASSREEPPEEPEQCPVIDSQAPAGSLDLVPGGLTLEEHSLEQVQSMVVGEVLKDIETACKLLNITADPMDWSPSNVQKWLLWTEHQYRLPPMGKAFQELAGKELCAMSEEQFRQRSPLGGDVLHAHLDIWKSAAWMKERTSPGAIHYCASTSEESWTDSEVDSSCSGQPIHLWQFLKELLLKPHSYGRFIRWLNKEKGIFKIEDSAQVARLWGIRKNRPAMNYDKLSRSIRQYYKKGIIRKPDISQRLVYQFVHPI
# Outline: as §1
# ETV7 = target: T10, ETV7 (Homo sapiens, UniProt Q9Y603 1-341); conditions: protein: recombinant; tags: N-terminal GST; dsDNA, one strand shown
# T10 sequence: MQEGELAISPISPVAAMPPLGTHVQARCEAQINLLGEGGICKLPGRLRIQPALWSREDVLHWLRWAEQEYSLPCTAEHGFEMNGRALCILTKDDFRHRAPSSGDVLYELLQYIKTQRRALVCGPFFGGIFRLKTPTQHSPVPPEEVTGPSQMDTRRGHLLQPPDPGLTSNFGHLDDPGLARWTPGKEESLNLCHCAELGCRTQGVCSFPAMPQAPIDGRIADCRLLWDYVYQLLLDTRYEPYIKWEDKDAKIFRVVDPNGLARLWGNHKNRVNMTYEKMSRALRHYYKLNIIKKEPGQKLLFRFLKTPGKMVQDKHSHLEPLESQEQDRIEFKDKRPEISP
# Outline: as §1
# ELF5 = target: T11, ELF5 (Homo sapiens, UniProt Q9UKW6-2 1-255); conditions: protein: recombinant; tags: N-terminal GST; dsDNA, one strand shown
# T11 sequence: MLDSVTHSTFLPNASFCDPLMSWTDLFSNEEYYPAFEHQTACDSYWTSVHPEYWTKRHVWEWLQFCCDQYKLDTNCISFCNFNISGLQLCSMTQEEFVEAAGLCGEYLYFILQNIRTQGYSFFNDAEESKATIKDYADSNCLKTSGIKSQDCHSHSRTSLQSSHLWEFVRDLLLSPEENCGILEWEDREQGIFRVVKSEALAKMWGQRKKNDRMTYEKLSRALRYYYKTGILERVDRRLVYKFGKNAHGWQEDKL
# Outline: as §1
# ETV3 = target: T12, ETV3 (Homo sapiens, UniProt P41162-2 1-143); conditions: protein: recombinant; tags: N-terminal GST; dsDNA, one strand shown
# T12 sequence: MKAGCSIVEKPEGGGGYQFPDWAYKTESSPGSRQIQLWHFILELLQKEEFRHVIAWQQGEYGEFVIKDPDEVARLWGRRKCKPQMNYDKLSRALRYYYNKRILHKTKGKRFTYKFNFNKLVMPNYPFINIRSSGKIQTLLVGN
# Outline: as §1
# ETV6 = ETV6 (Homo sapiens, UniProt P41212 1-452); conditions: protein: recombinant; tags: N-terminal GST; dsDNA, one strand shown
# ETV6, sequence (P41212 whole entry): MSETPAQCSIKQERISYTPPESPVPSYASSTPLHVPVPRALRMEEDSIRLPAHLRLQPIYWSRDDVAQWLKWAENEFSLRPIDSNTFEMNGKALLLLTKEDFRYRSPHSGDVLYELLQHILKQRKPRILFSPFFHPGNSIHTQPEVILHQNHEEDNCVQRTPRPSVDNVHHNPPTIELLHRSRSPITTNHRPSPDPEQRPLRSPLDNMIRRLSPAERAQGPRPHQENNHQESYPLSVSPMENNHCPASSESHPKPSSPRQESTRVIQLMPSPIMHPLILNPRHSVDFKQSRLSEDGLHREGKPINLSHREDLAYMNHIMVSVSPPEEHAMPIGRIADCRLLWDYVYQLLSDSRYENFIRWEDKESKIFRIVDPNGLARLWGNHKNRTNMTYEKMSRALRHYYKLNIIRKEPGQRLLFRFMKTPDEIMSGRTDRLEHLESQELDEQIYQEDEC
# Outline: as §1
sequence,measurement,setting,value
AAATTT,binding signal,FEV,"1.34 fold enrichment (6-mer frequency, TF over GST control)"
same,binding signal,ETV5,"1.36 fold enrichment (6-mer frequency, TF over GST control)"
same,binding signal,HSF1,"1.47 fold enrichment (6-mer frequency, TF over GST control)"
same,binding signal,SPIC,"1.1 fold enrichment (6-mer frequency, TF over GST control)"
same,binding signal,ELF4,"1.19 fold enrichment (6-mer frequency, TF over GST control)"
same,binding signal,ELK4,"1.22 fold enrichment (6-mer frequency, TF over GST control)"
same,binding signal,ETV2,"1.29 fold enrichment (6-mer frequency, TF over GST control)"
same,binding signal,ELF3,"1.43 fold enrichment (6-mer frequency, TF over GST control)"
same,binding signal,CRX,"1.24 fold enrichment (6-mer frequency, TF over GST control)"
same,binding signal,ETV1,"1.35 fold enrichment (6-mer frequency, TF over GST control)"
same,binding signal,ERF,"1.43 fold enrichment (6-mer frequency, TF over GST control)"
same,binding signal,ETV3L,"1.4 fold enrichment (6-mer frequency, TF over GST control)"
same,binding signal,ETS2,"1.35 fold enrichment (6-mer frequency, TF over GST control)"
same,binding signal,SPDEF,"1.15 fold enrichment (6-mer frequency, TF over GST control)"
same,binding signal,ETV7,"1.36 fold enrichment (6-mer frequency, TF over GST control)"
same,binding signal,ELF5,"1.43 fold enrichment (6-mer frequency, TF over GST control)"
same,binding signal,ETV3,"1.27 fold enrichment (6-mer frequency, TF over GST control)"
same,binding signal,ETV6,"1.37 fold enrichment (6-mer frequency, TF over GST control)"

# — article PMC7862700, “An all-to-all approach to the identification of sequence-specific readers for epigenetic DNA modifications on cytosine”
